Source: PubChem BioAssay (NCATS)
Records with an inconclusive call do not appear. Active and inactive are the calls of the source. Unless noted, calls follow the shape of the full dose curve.

How the values were obtained:
[1] = qHTS for Inhibitors of the Functional Ribonucleoprotein Complex (vRNP) of Lassa (LASV) Arenavirus: LASV Primary Screen - GLuc reporter signal (AID 1347082; calls by dose curve; tested in HEK293 reporter line; also: nearly all actives have a fitted effect of over 60% in size)
[2] = qHTS for Inhibitors of the Functional Ribonucleoprotein Complex (vRNP) of Lassa (LASV) Arenavirus: Viability assay - alamar blue signal for LASV Primary Screen (AID 1347083; calls by dose curve; tested in HEK293 reporter line; also: nearly all actives have a fitted effect of over 80% in size)
[3] = qHTS for Inhibitors of the Functional Ribonucleoprotein Complex (vRNP) of Lymphocytic Choriomeningitis Arenaviruses (LCMV): Viability assay - alamar blue signal for LCMV Primary Screen (AID 1347085; calls by dose curve; tested in HEK293 reporter line; also: nearly all actives have a fitted effect of over 80% in size)
[4] = target: Nucleoprotein (Lymphocytic choriomeningitis virus (strain Armstrong)) (UniProt P09992); test: qHTS for Inhibitors of the Functional Ribonucleoprotein Complex (vRNP) of Lymphocytic Choriomeningitis Arenaviruses (LCMV): LCMV Primary Screen - GLuc reporter signal (AID 1347086); also: nearly all actives have a fitted effect of over 70% in size

Measured: Potency
Also: series mostly up to about 57 µM.

Nucleoprotein (Lymphocytic choriomeningitis virus (strain Armstrong)), sequence (P09992 whole entry, looked up): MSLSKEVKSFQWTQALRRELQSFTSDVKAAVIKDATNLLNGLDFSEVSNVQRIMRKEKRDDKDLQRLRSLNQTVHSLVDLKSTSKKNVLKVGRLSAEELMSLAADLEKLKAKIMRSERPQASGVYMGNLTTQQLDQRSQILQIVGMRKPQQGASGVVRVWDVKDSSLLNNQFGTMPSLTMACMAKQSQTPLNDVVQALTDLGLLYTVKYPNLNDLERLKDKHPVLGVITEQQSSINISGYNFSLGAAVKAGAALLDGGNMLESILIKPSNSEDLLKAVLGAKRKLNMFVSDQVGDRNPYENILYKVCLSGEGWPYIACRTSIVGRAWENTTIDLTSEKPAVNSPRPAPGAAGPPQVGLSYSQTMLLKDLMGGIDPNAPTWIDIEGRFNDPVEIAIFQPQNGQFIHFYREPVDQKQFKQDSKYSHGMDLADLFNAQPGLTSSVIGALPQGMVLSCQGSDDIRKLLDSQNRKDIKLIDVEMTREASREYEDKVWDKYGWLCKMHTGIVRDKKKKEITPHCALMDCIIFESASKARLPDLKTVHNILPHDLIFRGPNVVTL

Clc1ccc(C(Cn2ccnc2)OCc2c(Cl)cccc2Cl)c(Cl)c1 (centres undefined)
inactive: all assays above

CCCCC/C=C\C/C=C\CCCCCCCC(=O)NC(C)c1ccccc1 (centres undefined)
inactive: all assays above

O=C(O)CCC(=O)OC[C@@H](NC(=O)C(Cl)Cl)[C@H](O)c1ccc([N+](=O)[O-])cc1
inactive: all assays above

Cc1cc(C(C)(C)C)c(O)c(C(C)(C)C)c1
inactive: all assays above

CCCCC1C(=O)N(c2ccccc2)N(c2ccccc2)C1=O
inactive: all assays above

C[N+](C)(C)CC[N+]1(C)Cc2c(Cl)c(Cl)c(Cl)c(Cl)c2C1
inactive: all assays above

Cc1ncc(CSSCc2cnc(C)c(O)c2CO)c(CO)c1O
inactive: all assays above

CC1(C)[C@@H]2CC[C@@]1(C)C(=O)C2
inactive: all assays above

O=C(CCC1CCN(Cc2ccccc2)CC1)c1ccc2c(c1)NCCCC2
inactive: all assays above

CCOC(=O)COc1ccc2c(C)c(CCN(CC)CC)c(=O)oc2c1Cl
inactive: all assays above

CCN(CC)CCNC(C(=O)OCCC(C)C)c1ccccc1 (centres undefined)
inactive: all assays above

CC[N+](CC)(CC)CCOC(=O)C(C1CCCC1)C1CCCC1
inactive: all assays above

CCC(CN)=C(c1ccccc1)c1ccccc1
inactive: all assays above

COc1ccc2c(c1)c(CC(=O)OCC(=O)O)c(C)n2C(=O)c1ccc(Cl)cc1
inactive: all assays above

CC(=O)Nc1cccc(O)c1
inactive: all assays above

COc1ccc2c(c1)C(=O)N(CCc1ccc(S(=O)(=O)NC(=O)NC3CCCCC3)cc1)C(=O)C2(C)C
inactive: all assays above

CCC1(c2cnc[nH]2)Cc2ccccc2C1
inactive: all assays above

O=C(CCN1CCN(CCO)CC1)N1c2ccccc2Sc2ccc(C(F)(F)F)cc21
inactive: all assays above

CNC[C@H](O)c1ccc(O)c(O)c1
inactive: all assays above

O=C(Nc1ccc([N+](=O)[O-])cc1)Nc1ccc([N+](=O)[O-])cc1
inactive: all assays above

C[C@H]1COc2c(C3(N)CC3)c(F)cc3c(=O)c(C(=O)O)cn1c23
inactive: all assays above

CCOC(=O)OCC/C(SC(=O)OCC)=C(\C)N(C=O)Cc1cnc(C)nc1N
inactive: all assays above

NCC(=O)O
inactive: all assays above

NC(=O)Cc1cccc(C(=O)c2ccccc2)c1N
inactive: all assays above

CC1CCc2cc(F)cc3c(=O)c(C(=O)O)cn1c23 (centres undefined)
inactive: all assays above

CC(O)COc1ccccc1 (centres undefined)
inactive: all assays above

CC(C)NCCCC1(C(N)=O)c2ccccc2-c2ccccc21
inactive: all assays above

COc1ccc2c(c1OC)C(=O)O[C@@H]2[C@H]1c2c(cc3c(c2OC)OCO3)CCN1C
inactive: all assays above

CCCOC(C(=O)OC1CCN(C)CC1)(c1ccccc1)c1ccccc1
inactive: all assays above

COc1ccnc2c1CCCCC2S(=O)c1nc2ccccc2[nH]1 (centres undefined)
inactive: all assays above

N[C@H](C(=O)O)c1ccc(O)cc1
inactive: all assays above

O=C(O)/C=C/c1ccc(Cn2ccnc2)cc1
inactive: all assays above

CCCCOc1ccc(OCCCN2CCOCC2)cc1
inactive: all assays above

CC(=O)N1CCN(c2ccc(O)cc2)CC1
inactive: all assays above

Nc1ccn([C@H]2CC[C@@H](CO)O2)c(=O)n1
inactive: all assays above

CC1(C)CCC(C)(C)c2cc(NC(=O)c3ccc(C(=O)O)cc3)ccc21
inactive: all assays above
